Laboratory results published in the supplement of paper PMC10127200.
Counter-ions that a name gives are not always drawn.

How the values were obtained:
Experiment in all cases: Euclidean distance of Cell Painting phenotypic profile (signed KS, 77 features) to DMSO centroid (dimensionless distance); 5 or 10 uM (library dependent); higher = stronger phenotypic change vs DMSO (phenoactivity)
Conditions in all cases: 48 h
786-O = system: 786-O
Outline: (§1)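 Stained cells were imaged confocally at 20X with 9 fields per well, after 48 h of exposure to library compounds at 10 or 5 uM (set by library; 0.1% DMSO final). The cells were five cancer lines and a healthy fibroblast line. From the images, Harmony extracted 77 features, each expressed as a signed Kolmogorov-Smirnov statistic relative to same-plate vehicle wells. Phenoactivity is measured as Euclidean distance to the median vehicle profile, using plate-position-corrected, correlation-weighted profiles averaged across replicates at the top dose.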

A549 = system: A549
Outline: as §1

DU145 = system: DU145
Outline: as §1

FB = system: FB
Outline: as §1

HEPG2 = system: HEPG2
Outline: as §1

OVCAR4 = system: OVCAR4
Outline: as §1

Structure (SMILES) | Euclidean distance (786-O) | Euclidean distance (A549) | Euclidean distance (DU145) | Euclidean distance (FB) | Euclidean distance (HEPG2) | Euclidean distance (OVCAR4)
O=C(O)c1ccccn1 [Picolinic acid (PCL 016)] | 0.642 | 0.409 | 2.15 | 0.847 | 0.761 | 0.799
CCCCCCCCCCCCCCCC(=O)O[C@@H]1[C@@H](O)[C@@H](O)[C@@H]([C@H](NC(=O)[C@@H]2C[C@@H](CCC)CN2C)[C@H](C)Cl)O[C@@H]1SC [Clindamycin palmitate HCl] | 1.39 | 1.05 | 0.981 | 1.12 | 0.578 | 1.08
CO[C@H]1CC[C@H](N2C(=O)CNc3ncc(-c4ccc(C(C)(C)O)nc4)nc32)CC1 | 3.2 | 3.38 | 2.56 | 3.76 | 2.34 | 3
C[C@H](NC(=O)[C@@H](O)c1cc(F)cc(F)c1)C(=O)N[C@@H]1C(=O)N(C)c2ccccc2-c2ccccc21 | 1.22 | 1.36 | 1.05 | 0.939 | 0.864 | 1.42
CCC(C(=O)O)c1ccc(N2Cc3ccccc3C2=O)cc1 (centres undefined) [Indobufen] | 0.947 | 0.717 | 1.19 | 1.01 | 0.618 | 1.31
CO[C@H]1C[C@@H]2CC[C@@H](C)[C@@](O)(O2)C(=O)C(=O)N2CCCC[C@H]2C(=O)O[C@H]([C@H](C)C[C@@H]2CC[C@@H](OC(=O)C(C)(CO)CO)[C@H](OC)C2)CC(=O)[C@H](C)/C=C(\C)[C@@H](O)[C@@H](OC)C(=O)[C@H](C)C[C@H](C)/C=C/C=C/C=C/1C | 3.03 | 1.74 | 1.55 | 2.95 | 1.69 | 2.08
CC[C@H]1OC(=O)[C@H](C)[C@@H](O[C@H]2C[C@@](C)(OC)[C@@H](O)[C@H](C)O2)[C@H](C)[C@@H](O[C@@H]2O[C@H](C)C[C@H](N(C)C)[C@H]2O)[C@](C)(O)C[C@@H](C)CN(C)[C@H](C)[C@@H](O)[C@]1(C)O [Azithromycin Dihydrate] | 1.29 | 1.33 | 1.5 | 1.18 | 1.71 | 1.15
O=C(/C=C/c1ccc(O)c(O)c1)c1ccc(O)cc1O [Butein] | 1.56 | 1.3 | 1.12 | 1.51 | 1.5 | 1.12
O=C(O)Cc1ccccc1Nc1c(Cl)cccc1Cl [Diclofenac acid] | 0.971 | 0.349 | 2.62 | 0.749 | 0.668 | 0.711
COc1c(C)cnc(Cn2cnc3c(Cl)nc(N)nc32)c1C | 3.02 | 3.08 | 3.08 | 3.34 | 4.24 | 3.08
O=C(O)c1cc(O)c(O)c(O)c1 [Gallic acid] | 1.13 | 0.673 | 0.909 | 1.31 | 0.825 | 0.935
CN1C2CCCC1CC(NC(=O)c1nn(C)c3ccccc13)C2 (centres undefined) [Granisetron] | 1.06 | 0.852 | 0.646 | 1.23 | 1 | 2.06
O=C(COc1cccc2c(=O)[nH]ccc12)c1ccccc1 | 1.49 | 1.09 | 0.747 | 0.832 | 0.68 | 0.6
CC(=O)Nc1cccc2c1c(Sc1ccc(Cl)cc1)c(C)n2CC(=O)O | 0.872 | 0.72 | 1.15 | 0.772 | 0.51 | 0.868
CC(=O)N[C@@H](CS)C(=O)O [Acetylcysteine] | 0.996 | 1.28 | 1.2 | 0.709 | 0.571 | 1.6
CS(=O)(=O)Nc1ccc([N+](=O)[O-])cc1Oc1ccccc1 [Nimesulide] | 1.43 | 1.21 | 0.674 | 1.03 | 1.82 | 1.8
Cn1cc(-c2ccc3nnc(C(F)(F)c4ccc5ncccc5c4)n3n2)cn1 | 0.466 | 2.03 | 0.962 | 1.2 | 0.706 | 1.08
Oc1cccc(-c2nc(N3CCOCC3)c3oc4ncccc4c3n2)c1 | 1.25 | 3.67 | 1.5 | 2.89 | 0.936 | 2.62
NC(=O)Nc1sc(-c2ccc(F)cc2)cc1C(N)=O | 1.85 | 1.8 | 2.12 | 3.25 | 0.991 | 1
N[C@@H](CCC(=O)N[C@@H](CS)C(=O)NCC(=O)O)C(=O)O [Glutathione] | 1.52 | 1.12 | 1.48 | 1.03 | 0.978 | 1.55
FC(F)(c1ccc2ncccc2c1)c1nnc2ccc(-c3ccncc3)nn12 | 1.6 | 0.84 | 2.54 | 0.717 | 1.24 | 1.2
CCC1(C)CC(=O)NC1=O (centres undefined) [Ethosuximide] | 0.782 | 1.2 | 1.11 | 0.965 | 0.843 | 1.04
N#CCC1(n2cc(-c3ncnc4[nH]ccc34)cn2)CN(C2CCN(C(=O)c3ccnc(C(F)(F)F)c3F)CC2)C1 | 1.27 | 1.05 | 1.46 | 1.34 | 0.742 | 1.05
COc1cc2nccc(Oc3ccc(NC(=O)NC4CC4)c(Cl)c3)c2cc1C(N)=O [lenvatinib Mesylate] | 1.2 | 1.1 | 1.71 | 3.39 | 0.829 | 2.16
CCCC(CCC)C(=O)O [Valproic acid sodium salt (Sodium valproate)] | 0.85 | 0.706 | 0.534 | 0.529 | 0.677 | 0.959
O=S(=O)(c1cccc2cnccc12)N1CCCNCC1 [Fasudil (HA-1077) HCl] | 1.52 | 0.649 | 1.94 | 0.846 | 1.28 | 0.851
OC(c1cc(C(F)(F)F)nc2c(C(F)(F)F)cccc12)C1CCCCN1 (centres undefined) [Mefloquine HCl] | 2.22 | 2.49 | 1.85 | 2.46 | 4.9 | 2.05
COc1ccc(CC2c3cc(OC)c(OC)cc3CC[N+]2(C)CCC(=O)OCCCCCOC(=O)CC[N+]2(C)CCc3cc(OC)c(OC)cc3C2Cc2ccc(OC)c(OC)c2)cc1OC (centres undefined) [Atracurium Besylate] | 1.83 | 0.711 | 1.16 | 0.918 | 1.14 | 1.51
CCN1CCN(Cc2ccc(Nc3ncc(F)c(-c4cc(F)c5nc(C)n(C(C)C)c5c4)n3)nc2)CC1 | 5.75 | 5.05 | 5.66 | 4.66 | 3.78 | 5.2
